# Data: ChEMBL document CHEMBL3988442, “University of Dundee, Small-Polar-MMV Screening Library” (2021)
# Out of some 48,000 compounds screened, about 13,000 (27%) showed an effect of 50% or more. The list shows a part of the results.
# Test system: Wolbachia pipientis
# Assay: Anti-Wolbachia Cell-Based Screen
# Type: functional
# Design: scale not given: in the data most compounds retested in dose-response had high values
# Settings: 5 µM
row,Compound,Percent Effect
1,CC(=O)c1ccc(NC(=O)C(NC(=O)Nc2ccccc2)C(C)C)cc1 (stereo not drawn),128.1%
2,CS(=O)(=O)CC(=O)N1C[C@H]2CCC[C@@]2(COc2ccccn2)C1.O=C(O)C(F)(F)F,109.7%
3,CC[C@H]1COCCN1C(=O)c1cnc(C(C)C)nc1C,-0.1974%
4,CC(C)(C)c1n[nH]c(C2CN(CCNC3CCCCC3)CCO2)n1 (stereo not drawn),-7.813%
5,Cc1cc(C)c2c(c1)C1(CC(=O)Nc3c1cnn3C(C)C)C(=O)N2 (stereo not drawn),-4.592%
6,Cc1ccc(S(=O)(=O)Nc2c(C)nc(N3CCCC3)nc2C)cc1,15.76%
7,COCCN1C(=O)CC[C@@H]2[C@H]1CCN2Cc1ccc(C)s1.O=C(O)C(F)(F)F,3.422%
8,CCC(C(=O)NC1(C(N)=O)CCCC1)n1cccn1 (stereo not drawn),-7.452%
9,CN1CCN(CC2CC2)C(=O)c2cnc(N3CCC(CO)CC3)nc21,85.31%
10,O=C(CC1CCCC1)N1CCOC(c2nc(-c3ncccn3)no2)C1 (stereo not drawn),86.32%
11,CCn1cc(CN2CCCN(C(=O)C3(C#N)CCCCC3)CC2)cn1,-13.94%
12,Cc1cc(C)c2nc(C)cc(C(=O)NC(C)c3nnn[nH]3)c2c1 (stereo not drawn),1.105%
13,COc1cccc(CN2CCc3nc(C(=O)NCC(C)C)sc3CC2)c1.O=C(O)C(F)(F)F,3.655%
14,COc1cnc(N2CCCN(c3ccc(F)cc3)CC2)nc1,8.48%
15,COc1cc2nc(NCc3scnc3C)nc(N)c2cc1OC,7.61%
16,O=C(CCN1CCN(c2ccc3nncn3n2)CC1)NC1CCCC1,0.1018%
17,C[C@H]1C[C@H]2CN(C(=O)C3=CCCC3)CC[C@H]2O1,-4.42%
18,CCCc1nc(C)c(C(=O)NCCn2ccnc2)s1,-2.524%
19,CC(C)c1nc(CN2CCOC(CNc3cccnn3)C2)cs1 (stereo not drawn),87.62%
20,CC(=O)N1CCC(c2nnc3ccc(C(=O)NCC(C)C)cn23)C1 (stereo not drawn),-18.5%
21,Cn1cc(C2=NOC(C(=O)NC3(c4ccccc4F)CCCC3)C2)cn1 (stereo not drawn),111.1%

row,Compound,Percent Effect
1,CC(=O)N1CCN(C(=O)NCc2csc(Br)c2)CC1,1.629%
2,Cc1noc(C)c1CN(C)C(=O)C1CCN(S(N)(=O)=O)CC1,-4.387%
3,CCOC[C@]12COC[C@H]1CN(Cc1ccc3c(c1)OCO3)C2.O=C(O)C(F)(F)F,94.03%
4,CC(C)CNC(=O)CN(C)S(C)(=O)=O,111.5%
5,Cc1ccc(Cl)c(CN2CCC3(CC2)C(C(=O)O)CC(=O)N3C)c1F (stereo not drawn),1.712%
6,COCC1CN(C(=O)CC2=CCCCC2)Cc2nnn(CC3CC3)c21 (stereo not drawn),25.21%
7,OC1CN(Cc2ccccc2)CCN(c2ccncc2)C1 (stereo not drawn),12.72%
8,COc1cc(-c2cc(OC)c(OC)c(OC)c2)ncn1,111%
9,Cc1ccc(-c2nc(CNS(=O)(=O)N(C)C)[nH]c2-c2ccccn2)cc1,19.45%
10,CN(C)CC1(O)CCCN(C(=O)Cn2nc3ccccc3n2)CC1 (stereo not drawn),-26.73%
11,CN1Cc2ccccc2CC1C(=O)N1CCN(CCS(C)(=O)=O)CC1 (stereo not drawn),0.38%
12,COc1ncccc1NC(=O)N1CCCC1c1cc(C)no1 (stereo not drawn),-4.048%
13,CCC(C)N(Cc1cccnc1)C(=O)CCSC (stereo not drawn),-1.177%
14,CC(C)C(=O)N1CCN(C(=O)c2cc(C(C)C)on2)[C@H]2CS(=O)(=O)C[C@H]21,-2.919%
15,CC(C)Cc1noc(CN2CCCN(C(=O)c3ccccc3Cl)CC2)n1,-15.62%
16,CC1CCCN(C(=O)c2ncncc2Cl)C1 (stereo not drawn),-8.48%
17,O=C(c1cc(-c2cn[nH]c2)nc2ccc(F)cc12)N1CCSCC1,9.042%
18,Cc1cc(C)n(CC2CN(c3ccc(C#N)cn3)CCO2)n1 (stereo not drawn),119.8%
19,COC[C@@H]1CC[C@H]2[C@H](CCN2S(=O)(=O)c2ccc(OC)cc2)O1,-8.82%
20,O=C(NCC1CCOC1)c1csc(-c2ccccc2)n1 (stereo not drawn),102.2%
21,Cc1nn(C)c2nc(N(Cc3cnn(C)c3)C3CCCCC3)sc12,-14.1%

row,Compound,Percent Effect
1,CC(C)N(C)CC(=O)Nc1ccc(-n2ccc(C(N)=O)n2)cc1,-7.566%
2,N#CC1COCCN1S(=O)(=O)c1ccc2ccccc2c1 (stereo not drawn),-7.007%
3,Cc1nc2cc(C(=O)N3CCn4c(nnc4C4CC4)C3)ccc2s1,86.87%
4,CCc1nnc(CN2CCC3(CCC(=O)N(C4CCCC4)C3)CC2)o1,8.44%
5,CCN(CC)C(=O)CCCNC(=O)Cc1nc(-c2ccco2)oc1C,-23.46%
6,Cc1ccccc1C(=O)N1C[C@@H]2C[C@@H](C)O[C@@H]2C1,-6.005%
7,Cc1nc(NCCc2noc(C3CCCO3)n2)c2sccc2n1 (stereo not drawn),194.7%
8,CC(CNC(=O)c1ccc(Cl)cc1I)N1CCCC1 (stereo not drawn),-14.44%
9,Cn1ccnc1C(=O)NCc1cc(=O)n2c(n1)CN(CC1CC1)CCC2,-4.321%
10,CN(Cc1cc2n(n1)CCCNC2)Cc1ccno1,-18.26%
11,CN(C)C(=O)c1cc2c(s1)CCN(C(=O)CCCN1CCCCC1)C2,-52.48%
12,Cc1nn(C)c(N2CCOCC2)c1CNC1CCc2ccccc2C1 (stereo not drawn),-5.455%
13,c1cc2n(n1)CC(CNCc1ccc(OCC3CC3)nc1)CN2 (stereo not drawn),1.128%
14,C[C@@H]1CN(c2nc(O)cc(Cc3ccccc3F)n2)C[C@H](C)O1,156.7%
15,O=C(NCCCN1CCOCC1)Nc1cnc2cc(Cl)ccc2c1O,-16.9%
16,Cc1ccc(C2=CCN(C(=O)C3CCN(C)C(=O)C3)CC2)cc1 (stereo not drawn),92.67%
17,CCn1ccnc1CN1CCN(C(C)C(=O)N2CCCCCC2)CC1 (stereo not drawn),83.63%
18,CCn1nc(C)c(NC(=O)c2cc(NC(=O)C3CC3)n(C)n2)c1C,-7.543%
19,O=C(Cc1cccnc1)N1CCC2(CCN(CC3CCCCC3)C2)CC1.O=C(O)C(F)(F)F.O=C(O)C(F)(F)F,8.236%
20,CC(C)c1ccc(/C=C/CC(=O)NC2CCN(C(N)=O)CC2)cc1,-28.76%
21,COc1ccc2[nH]nc(CN3CCC(C(C)N(C)C)CC3)c2c1 (stereo not drawn),2.332%
